In PubChem BioAssay AID686978 (National Center for Advancing Translational Sciences (NCATS), 2013):
Screen size: about 420,000 compounds; about 64,000 (15%) were called active. Inconclusive results (about 27%) are left out. These entries were drawn from the full list. A number with no mark means an inactive call. Calls come from the whole dose curve; as a rule, active = well fitted inhibition curve with a large enough effect; inconclusive = small, poorly fitted or top-dose-only effect; inactive = flat fitted curve, though single readings scatter.

assay: qHTS for Inhibitors of human tyrosyl-DNA phosphodiesterase 1 (TDP1): qHTS in cells in absence of CPT; details: DT40 Tdp1-/- hTDP1 cells, no CPT, ATP luminescence, 48 h; activity change, negative = growth inhibition: at 46.2 µM (top of the series); note: nearly all actives have a fitted effect of over 55% in size
Procedure, shortened: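 Camptothecin absent (DMSO only). Human TDP1-complemented DT40 knockout cells, 400 cells/well, 37 °C for minimum 48 hr; ATP measured via CellTiter-Glo, 30 min dark incubation, luminescence.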
% is set by controls: 0 for no effect and ±100 for the full control effect; potency is the fitted concentration of half-maximal effect.

SMILES | activity change, negative = growth inhibition [%] | Potency
CCn1c(SCC(=O)NCC2CCCO2)nc2ccccc21 (stereo unspecified) | 1.62 | –
Cc1ccnc(NC(=O)CCCOc2ccccc2)c1 | -0.626 | –
COc1ccc(NS(=O)(=O)c2ccc(NC(C)=O)cc2)cc1OC | – | 6.51 µM (active)
O=S(=O)(c1ccc(F)cc1)N1CC=C(c2ccccc2)CC1 | -29.1 | –
Cc1ccccc1-c1nnn(CC(=O)c2ccc(S(=O)(=O)N3CCCC3)cc2)n1 | -26.4 | –
Cc1ccc(OC(=O)c2ccccc2C(=O)OCC(F)(F)C(F)F)cc1 | -4.89 | –
CCOc1ccc(OCC(=O)Nc2c3c(nn2C(C)(C)C)CS(=O)(=O)C3)cc1 | 4.73 | –
CCOC(=O)c1sc(NC(=O)CSc2ncccn2)c(C#N)c1C | -16 | –
COCCN1CCN(C(=O)c2sc3ncnc(NCC4CCCO4)c3c2C)CC1 (stereo unspecified) | -15.6 | –
CCOC(=O)c1ccc(NC(=O)CNC(=O)c2ccco2)cc1 | -8.77 | –
CCC(=O)NCCc1nc2ccccc2n1CC | -1.27 | –
C=CCOc1ccccc1NC(=O)CN1C(=O)CNC1=O | -7.28 | –
CCCCC(CCCC)c1ccc(C=Nc2ccc(/C=C/c3ccnc4ccccc34)cc2)cc1 | – | 11.2 µM (active)
C=CCN1C(=NC(=O)COc2ccccc2)SC2CS(=O)(=O)CC21 (stereo unspecified) | -0.72 | –
CNC(=O)NC(=O)CSc1nnc(-c2ccc(F)cc2)n1CC1CCCO1 (stereo unspecified) | -4.38 | –
COC(=O)C1CC2=C(CC(C)(C)CC2=O)N(c2ccccc2)C1=O (stereo unspecified) | -16.6 | –

SMILES | activity change, negative = growth inhibition [%] | Potency
N#CCCN(C(=O)COC(=O)c1ccc(S(=O)(=O)N2CCCCCC2)cc1)c1ccccc1 | -20.9 | –
O=S(=O)(/N=C(/Nc1ccccn1)c1ccccc1)c1ccc(Cl)cc1 | -4.59 | –
Nc1nc2ncccn2c1-c1ccccc1 | 0.245 | –
CCc1cc2c(cc3c(=O)n(CC(=O)NCCc4ccc(OC)c(OC)c4)ncn32)s1 | -0.928 | –
CN1CCN(c2ncc3c(n2)CC(c2ccccc2F)CC3=O)CC1 (stereo unspecified) | – | 18.4 µM (active)
CCCCC[C@H]1CN(C2CCCCC2)C(=O)[C@@H]1CC(=O)NCc1ccc(OC)cc1 | – | 10 µM (active)
Cc1cccc(NC(=O)c2cccc(C(=O)Nc3cccc(C)c3C)n2)c1C | -7.12 | –
COc1ccc2c(Cl)c(C(=O)NCc3ccco3)sc2c1 | -25.1 | –
COc1ccc(CNC(=O)CN(Cc2ccccc2Cl)C(=O)c2csnn2)cc1 | – | inactive
NS(=O)(=O)c1ccc(NC(=S)NC(=O)c2cccnc2)cc1 | -5.24 | –
CC1CN(/C=C/C(=O)C(F)(F)F)CC(C)O1 (stereo unspecified) | -15.9 | –
CCOC(=O)c1ccccc1NS(=O)(=O)c1ccc(OC)cc1 | – | 14.6 µM (active)
O=C(O)CN1C(=O)CC(Cc2ccccc2)C1=O (stereo unspecified) | -0.391 | –
CN(NC(=O)C1CC(=O)N(c2ccccc2)C1)C1=NS(=O)(=O)c2ccccc21 (stereo unspecified) | 9.53 | –
OC(CNC1CCCC1)COc1ccc(F)cc1 (stereo unspecified) | -3.38 | –
